Bioassay records: PubChem, National Center for Advancing Translational Sciences (NCATS)
Most compounds without a hit are left out; they make up all but 19% or so of the library.
Shiga toxin inh: A qHTS for Small Molecule Inhibitors of Shiga Toxin; inhibition, % at 38.7 µM; hit rate 9.2% among 290,000; Vero cells, Shiga toxin protein synthesis inhibition reporter; AID 2315, 2010; in the data active = inhibition mostly above about 28%, no sharp cut-off; inactive = mostly below about 43%
Pf growth 96h: Primary qHTS for delayed death inhibitors of the malarial parasite plastid, 96 hour incubation; AID 504834, 2011; P. falciparum luciferase reporter growth, 96 h; hit rate 6.9% among 320,000; Potency, µM (series often up to 28.7 µM), most hits filed as inhibitors
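Delayed-death screen, second-generation endpoint: infected erythrocytes, 2% hematocrit, 0.05% parasitemia final; 96 hours at 37 C, 5% CO2; luciferase detection reagent; luminescence decrease equals reduced growth.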
SARS PLpro yeast: qHTS of Yeast-based Assay for SARS-CoV PLP; S. cerevisiae expressing SARS-CoV PLpro, growth rescue; hit rate 0.19% among 330,000; Potency, µM (series often up to 32.9 µM), usual class: activators; calls by dose curve; also: nearly all actives have a fitted effect of over 55% in size
CHX counter: Cycloheximide Counterscreen for Small Molecule Inhibitors of Shiga Toxin; max response, %; AID 2314, 2010; hit rate 12% among 300,000; cell reporter, cycloheximide protein synthesis inhibition counterscreen; in the data active = max response mostly above about 13%, no sharp cut-off; inactive = mostly below about 14%; also: read at 38.3 µM for the half of the compounds with a filed dose
AMA1 RON2 block: qHTS for Inhibitors of AMA1-RON; Towards Development of Antimalarial Drug Lead: Primary Screen. AlphaScreen AMA1-biotinylated RON2 peptide binding. Plasmodium falciparum AMA1 (3D7) - RON2 peptide interaction. Potency, µM (series often up to 58.2 µM), usual class: inhibitors. AID 720542, 2013. hit rate 0.2% among 360,000; also: nearly all actives have a fitted effect of over 45% in size
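AMA1 (3D7) with his tag at 25 nM final met compounds first, then biotinylated RON2 peptide at 25 nM; detection used donor plus acceptor beads, 10 µg/mL apiece, read by AlphaScreen after 30 min at room temperature.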
Pf growth 48h: Primary qHTS for delayed death inhibitors of the malarial parasite plastid, 48 hour incubation; P. falciparum luciferase growth in erythrocytes, 48 h; AID 504832, 2011; hit rate 5.9% among 310,000; Potency, µM (doses to about 28.7 µM), most hits filed as inhibitors
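In quantitative HTS format, infected erythrocytes bearing luciferase-reporter parasites were treated for a single generation at 37 C. Luminescence after adding detection reagent served as the growth measure.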
Each line names hits and unclear results; the compound was inactive in the other large screens. Unless noted, calls follow the shape of the dose curve; as a rule, active = well fitted curve in the direction sought with a large enough effect; inconclusive = small, poorly fitted or top-dose-only effect, or another doubt; inactive = no such curve, though single readings can be large; an effect the other way counts as inactive or inconclusive.

CC1(C)Cc2c(cnn2-c2ccc(F)cc2)C(NC(=O)CCn2cncn2)C1 (centres undefined)	Pf growth 96h inconclusive, CHX counter 25.1
O=C(NCc1cccnc1)c1ccc(S(=O)(=O)Nc2ccccc2)cc1	none (no result: Shiga toxin inh, CHX counter)
CC(C)NC(=O)/C(C#N)=C/c1ccc2c(c1)OCCO2	Shiga toxin inh 85, CHX counter 22
COC(=O)C1=CN(Cc2cccs2)C=C(C(=O)OC)C1c1cccc(Cl)c1	Pf growth 96h inconclusive, Pf growth 48h 9.3µM
NCC(O)CC(=O)O (centres undefined)	none (no result: Shiga toxin inh, SARS PLpro yeast, CHX counter, AMA1 RON2 block)
O=C(CCc1nnc(COc2ccccc2)o1)NCc1ccc(Cl)s1	Pf growth 96h 15µM
CCN(CC)C(=O)CSc1nnc2sc3ccccc3n12	Pf growth 96h inconclusive
O=[N+]([O-])c1ccc(N/N=C/c2ccccc2O)cc1	Shiga toxin inh 89.1, CHX counter 65.0, Pf growth 48h inconclusive
CCc1ccc(C(=O)Nc2cc(S(=O)(=O)N3CCOCC3)ccc2N2CCOCC2)cc1	none (no result: Shiga toxin inh, Pf growth 96h, CHX counter, Pf growth 48h)
COc1cc(SC)ccc1C(=O)Nc1ccc2ncccc2c1	Shiga toxin inh 30, CHX counter 27
O=C(Nc1ccc(Br)cc1)N1CCCCC1	Shiga toxin inh 140, CHX counter 42
O=C1Nc2ccc([N+](=O)[O-])cc2OC1CCN1CCN(Cc2ccc3c(c2)OCO3)CC1 (centres undefined)	none
COC1OC2COC(c3ccccc3)OC2C2OC(c3ccccc3)OC12 (centres undefined)	none (no result: Shiga toxin inh, Pf growth 96h, SARS PLpro yeast, CHX counter, Pf growth 48h)
CC(C)c1cc(C(=O)N/N=C/c2cccnc2)cs1	Shiga toxin inh 41, CHX counter 21
C/C(NC(=O)c1ccccc1)=C1/C(=O)CC2C1C2(C)C (centres undefined)	Shiga toxin inh 119, CHX counter 43
CCn1c(/C=C/Nc2ccccc2)[n+](CC)c2cc(Cl)c(Cl)cc21	Pf growth 96h inconclusive, Pf growth 48h 7.38µM
O=C(Nc1nc2cc3c(cc2s1)OCCO3)c1ccc(N2C(=O)CCC2=O)cc1	Shiga toxin inh 50, CHX counter 31
COCCCNC(=O)C1CCN(C(=O)c2oc3cc4sc(N(C)C)nc4cc3c2C)CC1	Shiga toxin inh 60.5, Pf growth 96h inconclusive, CHX counter 35.8
CC1(C)NC(=O)NC2(C)NC(=O)NC(C)(C)C12 (centres undefined)	none
O=c1nccc(SCc2ccc(Cl)cc2Cl)[nH]1	none
COC(=O)c1cnc(SCc2ccc(Cl)cc2)n1C	Shiga toxin inh 65, CHX counter 47
Cc1cc(-c2ccccc2)nc(N/N=C/c2cccnc2)n1	Pf growth 96h inconclusive
COc1ccc(NC(=O)c2ccc(S(=O)(=O)NCc3cccnc3)cc2)cc1	CHX counter 9.5
CCCCN(C(=O)Nc1ccc(OCC)cc1)C1CCN(C(C)=O)CC1	none
C=CCn1c(SCC(=O)OCC)nc2cc(C(=O)NCc3ccco3)ccc2c1=O	Pf growth 96h 7.4µM (no result: Pf growth 48h)
CC(=O)n1nc(-c2ccccc2)nc1NCc1cccs1	Pf growth 96h inconclusive, CHX counter 25.4
CC(C)(C)c1ccc(C(=O)NNc2cc(N3CCCCC3)nc(N3CCCCC3)n2)cc1	Pf growth 96h inconclusive, Pf growth 48h 2.6µM
Cc1ccc(Cn2ncc3c(N4CCN(c5ccccc5C)CC4)ncnc32)cc1	Pf growth 96h inconclusive, Pf growth 48h 13.1µM
Cc1ccc(NC(=O)c2ccc(OCc3c(C)noc3C)cc2)cc1C	none (no result: Shiga toxin inh, Pf growth 96h, CHX counter, Pf growth 48h)
CC1CC(C)CN(CCCNS(=O)(=O)c2ccc3c(c2)CCN3C(=O)C2CC2)C1 (centres undefined)	Pf growth 96h inconclusive, Pf growth 48h inconclusive
CCOc1ccc(NC(=O)c2cccc3ccccc23)cc1	Pf growth 96h inconclusive, CHX counter 18
CCOC(=O)c1nn(-c2ccc(C)cc2)c(=O)cc1OCC(=O)N1CCN(c2ccccc2)CC1	none (no result: Shiga toxin inh, CHX counter)
Cc1c(C(=O)N2CCNCC2)oc2ccccc12	none
